In PubChem BioAssay AID1347076 (National Center for Advancing Translational Sciences (NCATS), 2019):
The whole screen tested about 400,000 compounds, of which about 13,000 (3.2%) were called active. Not shown: some 18% with an inconclusive outcome. This excerpt belongs to a sample that is enriched for actives. Values without a mark were called inactive. Calls follow the shape of the dose curve; as a rule, active = well fitted cell-killing curve with a large enough effect; inconclusive = small, poorly fitted or top-dose-only effect, or effect the other way; inactive = flat fitted curve, though single readings scatter.

Experiment: qHTS assay for MDR1-selective chemotherapeutics: Primary screen using the drug-selected MDR subline cells KB-V1; also: nearly all actives have a fitted effect of over 60% in size
Settings: KB-V1 MDR cells viability, CellTiter-Glo, 72 h; series mostly up to 46.1 µM; activity change, negative = cytotoxicity: at the top concentration
How it was run: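 Cytotoxicity toward P-gp-expressing KB-V1 cells was determined as loss of CellTiter-Glo luminescence after 72 h at 37 degrees C. Compounds were tested in quantitative HTS format across a concentration range, with curves fitted to normalized data.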
% is scaled to controls: 0 for no effect and ±100 for the full control effect; potency is read from the fitted curve at half-maximal effect.

| SMILES | activity change, negative = cytotoxicity [%] | Potency |
| --- | --- | --- |
| CO[C@@H]1CN(C)C(=O)c2cc(NC(=O)Nc3cc(F)ccc3F)ccc2OC[C@H](C)N(C(=O)c2ccccn2)C[C@@H]1C | 5.61 |  |
| CC(C)(O)C#Cc1ccc(CNC[C@H]2O[C@@H](n3cnc4c(=O)[nH]c(N)nc43)[C@H](O)[C@@H]2O)s1 | 8.09 |  |
| O=C(CSc1ncc(-c2ccccc2)[nH]1)Nc1ccc(F)cc1F | -13.2 |  |
| CCc1nc2nc(C)cc(Nc3ccc(F)c(Cl)c3)n2n1 | 1.62 |  |
| COc1ccc(CCC(=O)Nc2ccc(Cl)c(S(=O)(=O)N3CCOCC3)c2)cc1OC |  | 16.4 µM (active) |
| Cc1ccnc(SC2CC(=O)N(c3ccccc3)C2=O)n1 (stereo not given) | 18.5 |  |
| COc1ccccc1CNC(=O)CCCCn1c(=O)c2ccccc2n(CC(=O)Nc2cc(Cl)ccc2C)c1=O | -4.31 |  |
| Cc1onc(-c2ccccc2)c1C(=O)NNC(=S)NC(=O)c1ccc(F)cc1 | -9.36 |  |
| CCCCC(=O)N(C)c1c(CC)nc2c(OCc3ccc(Cl)cc3Cl)cccn12 |  | 16.4 µM (active) |
| CC(C)c1ccc(NC(=O)Cn2c3ncccc3c(=O)n2-c2ccccc2)cc1 | -4.24 |  |
| SCc1nc2ccc(Cl)cc2[nH]1 | -8.15 |  |
| COc1ccc(C(CNC(=O)CSc2ccccc2)N2CCOCC2)cc1 (stereo not given) | -1.79 |  |
| COc1cc(N=Cc2c(O)[nH]c3ccccc23)cc(OC)c1OC |  | 4.11 µM (active) |
| N#Cc1ccc(OCC(=O)Nc2nc(-c3ccccn3)cs2)cc1 | -0.182 |  |
| CCOC(=O)CSc1nnc(-c2cccc(Br)c2)o1 | 17.9 |  |
| CC(=C/c1ccccc1)/C=N/NC(=O)c1cc(C)oc1C |  | 14.6 µM (active) |
| O=C(COC(=O)CCc1ccc(S(=O)(=O)N2CCOCC2)cc1)Nc1cccc(Cl)c1 | 4.26 |  |
| O=C1N(Cc2ccccc2)c2ccc(Cl)cc2C1(O)c1c[nH]c2ccccc12 (stereo not given) | 15.1 |  |
| CN1CCN(CCCCOc2ccccc2-c2ccccc2)CC1 | 9.51 |  |
| Cc1nc(-c2ccc(F)cc2)c(CC(=O)Nc2cccc(S(=O)(=O)N3CCOCC3)c2)s1 | -8.88 |  |
| CCOc1ccc(NC(=O)c2ccccc2NS(C)(=O)=O)cc1 | -0.444 |  |
| CC1CCCN(CCOCCOc2ccccc2-c2ccccc2)C1 (stereo not given) |  | 20.6 µM (active) |
| CCOC(=O)CSC1=Nc2ccccc2C2=NC(CCC(=O)NCc3ccc(F)cc3)C(=O)N12 (stereo not given) | 8.51 |  |
| CCCC12CN3CC(CCC)(CN(C1)C3c1c[nH]c3ccc(OC)cc13)C2=O (stereo not given) | 2.68 |  |
| Cc1cccc(N(CC(=O)N2CCCC2)S(C)(=O)=O)c1C | -10.2 |  |

| SMILES | activity change, negative = cytotoxicity [%] | Potency |
| --- | --- | --- |
| O=C(Nc1cccn(Cc2c(Cl)cccc2Cl)c1=O)c1ccc(Cl)cc1 |  | 3.66 µM (active) |
| COc1ccc(N2CCN(C(=O)C3CCN(C(=O)c4ccccc4Cl)CC3)CC2)cc1 | -0.446 |  |
| COc1ccc(C(=O)Cc2cnn(-c3ccccc3)c2)c(O)c1 | 6.65 |  |
| CN(C)CCNC(=O)Nc1cccc(Cl)c1Cl | -2.58 |  |
| COc1ccc(C(=O)Nc2onc3c2CCCC3)cc1 | -22.3 |  |
| Cc1ccc2nc(/C(C#N)=C/c3ccc(-c4ccc(C(=O)OC(C)C)cc4)o3)[nH]c2c1 | 0.0041 |  |
| COc1ccc(C(=O)NC2CC2)cc1OC1CCN(C/C=C/c2ccccc2)CC1 |  | 16.4 µM (active) |
| Cc1cc(NC(=O)CSc2nnc(-c3ccco3)n2N)no1 | -12.3 |  |
| O=C(CSc1ccccc1)Nc1cccc(S(=O)(=O)N2CCOCC2)c1 | 2.32 |  |
| CCCC/C=C/c1cccc2nncn12 | 5.91 |  |
| O=C(COc1ccccc1F)NNC(=O)c1ccc(N2CCCCC2)c([N+](=O)[O-])c1 |  | 16.4 µM (active) |
| COC(=O)c1sccc1S(=O)(=O)N(CC(=O)Nc1ccc(C)c(F)c1)c1ccc(C)c(C)c1 | -27.7 |  |
| CC(=O)Nc1cncc(-c2ccccc2CO)n1 | 5.41 |  |
| CC(=O)N1CCN(Cc2cc(=O)oc3cc(C)ccc23)CC1 | 23.4 |  |
| COc1ccc(CCNC(=O)CCCCn2c(=O)c3ccccc3n(Cc3ccccc3)c2=O)cc1OC | -6.38 |  |
| CCCNC(=O)C1CC(=O)N(c2ccc(OCc3ccccc3)cc2)C1 (stereo not given) | -19.5 |  |
| C=C1C=C(C(F)F)n2ncc(C(=O)NCCc3ccccc3OC)c2N1 | 0 |  |
| CCOc1ccc(CCN2C(=O)C(=O)N([C@@H](CC(C)C)CN3CCC[C@H]3CN3C(=O)C(=O)NC[C@@H]3Cc3ccccc3)C[C@@H]2CC(C)C)cc1 | -16.9 |  |
| COCCNC(=O)c1ccc(Cn2c(SCC(=O)NCC3CCCO3)nc3ccc(Br)cc3c2=O)cc1 (stereo not given) |  | inactive |
| O=C(CCC1CCCN(C(=O)Cc2ccc(F)cc2)C1)N1CCN(c2ccccn2)CC1 (stereo not given) |  | 16.4 µM (active) |
| Cc1ccc(SCC(=O)Nc2ccc3c(c2)OCCO3)cc1 | -14.8 |  |
| O=C(CCSc1ccccc1)N1CCN(c2ccccc2F)CC1 | -18.4 |  |
| Cc1cc(C)c(S(=O)(=O)NN=C2c3ccccc3[C@H]3Cc4csc[n+]4[C@@H]23)c(C)c1 | 0 |  |
| CCCCCCN1CCN(C2CN(Cc3cn(CCCCCC)nn3)S(=O)(=O)C2)CC1 (stereo not given) | -17.4 |  |
| COc1ccc(C(=O)N2CCCCC2c2cc(C(=O)Nc3ccc(F)c(Cl)c3)no2)cc1 (stereo not given) | -11.6 |  |
